Results taken from the supplement of paper PMC8975748.
Counter-ions that a name gives are not always drawn. ± gives the standard deviation of the averaged measurements.

Key:
[1] = tested on: Saccharomyces cerevisiae BY4741 SeMeCo community; test: z-score of prototroph abundance vs DMSO median; higher = larger share of this subpopulation than in DMSO controls; settings: 10 µM; 24 h; SM minimal medium; subpopulation (auxotrophy): Prototroph
Outline: (§1)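 Automated confocal microscopy of paraformaldehyde-fixed cells was used to follow a Saccharomyces cerevisiae BY4741 community carrying four plasmids, each restoring one auxotrophy and encoding a distinct fluorescent protein. The community was pre-grown overnight to OD600 1.0, diluted to 0.3, and added at 70 µl to 384-well plates acoustically predosed with library drugs (10 µM final) for 24 h of growth in minimal SM medium. Single-auxotroph fluorescent strains set thresholds and autofluorescence correction, and each subpopulation's abundance was scored as a z-score against the vehicle-well median.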

[2] = tested on: Saccharomyces cerevisiae BY4741 SeMeCo community; test: z-score of subpopulation abundance vs DMSO median, subpopulation auxotrophic for M; higher = larger share of this subpopulation than in DMSO controls; settings: 10 µM; 24 h; SM minimal medium; subpopulation (auxotrophy): M
Outline: as §1

[3] = tested on: Saccharomyces cerevisiae BY4741 SeMeCo community; test: z-score of subpopulation abundance vs DMSO median, subpopulation auxotrophic for L; higher = larger share of this subpopulation than in DMSO controls; settings: 10 µM; 24 h; SM minimal medium; subpopulation (auxotrophy): L
Outline: as §1

[4] = tested on: Saccharomyces cerevisiae BY4741 SeMeCo community; test: z-score of subpopulation abundance vs DMSO median, subpopulation auxotrophic for U; higher = larger share of this subpopulation than in DMSO controls; settings: 10 µM; 24 h; SM minimal medium; subpopulation (auxotrophy): U
Outline: as §1

[5] = tested on: Saccharomyces cerevisiae BY4741 SeMeCo community; test: z-score of subpopulation abundance vs DMSO median, subpopulation auxotrophic for H; higher = larger share of this subpopulation than in DMSO controls; settings: 10 µM; 24 h; SM minimal medium; subpopulation (auxotrophy): H
Outline: as §1

[6] = tested on: Saccharomyces cerevisiae BY4741 SeMeCo community; test: z-score of subpopulation abundance vs DMSO median, subpopulation auxotrophic for LU; higher = larger share of this subpopulation than in DMSO controls; settings: 10 µM; 24 h; SM minimal medium; subpopulation (auxotrophy): LU
Outline: as §1

[7] = tested on: Saccharomyces cerevisiae BY4741 SeMeCo community; test: z-score of subpopulation abundance vs DMSO median, subpopulation auxotrophic for LM; higher = larger share of this subpopulation than in DMSO controls; settings: 10 µM; 24 h; SM minimal medium; subpopulation (auxotrophy): LM
Outline: as §1

[8] = tested on: Saccharomyces cerevisiae BY4741 SeMeCo community; test: z-score of subpopulation abundance vs DMSO median, subpopulation auxotrophic for HM; higher = larger share of this subpopulation than in DMSO controls; settings: 10 µM; 24 h; SM minimal medium; subpopulation (auxotrophy): HM
Outline: as §1

[9] = tested on: Saccharomyces cerevisiae BY4741 SeMeCo community; test: z-score of subpopulation abundance vs DMSO median, subpopulation auxotrophic for HU; higher = larger share of this subpopulation than in DMSO controls; settings: 10 µM; 24 h; SM minimal medium; subpopulation (auxotrophy): HU
Outline: as §1

[10] = tested on: Saccharomyces cerevisiae BY4741 SeMeCo community; test: z-score of subpopulation abundance vs DMSO median, subpopulation auxotrophic for UM; higher = larger share of this subpopulation than in DMSO controls; settings: 10 µM; 24 h; SM minimal medium; subpopulation (auxotrophy): UM
Outline: as §1

[11] = tested on: Saccharomyces cerevisiae BY4741 SeMeCo community; test: z-score of subpopulation abundance vs DMSO median, subpopulation auxotrophic for HLU; higher = larger share of this subpopulation than in DMSO controls; settings: 10 µM; 24 h; SM minimal medium; subpopulation (auxotrophy): HLU
Outline: as §1

[12] = tested on: Saccharomyces cerevisiae BY4741 SeMeCo community; test: z-score of subpopulation abundance vs DMSO median, subpopulation auxotrophic for HLM; higher = larger share of this subpopulation than in DMSO controls; settings: 10 µM; 24 h; SM minimal medium; subpopulation (auxotrophy): HLM
Outline: as §1

[13] = tested on: Saccharomyces cerevisiae BY4741 SeMeCo community; test: z-score of subpopulation abundance vs DMSO median, subpopulation auxotrophic for HUM; higher = larger share of this subpopulation than in DMSO controls; settings: 10 µM; 24 h; SM minimal medium; subpopulation (auxotrophy): HUM
Outline: as §1

[14] = tested on: Saccharomyces cerevisiae BY4741 SeMeCo community; test: z-score of subpopulation abundance vs DMSO median, subpopulation auxotrophic for LUM; higher = larger share of this subpopulation than in DMSO controls; settings: 10 µM; 24 h; SM minimal medium; subpopulation (auxotrophy): LUM
Outline: as §1

[15] = tested on: Saccharomyces cerevisiae BY4741 SeMeCo community; test: z-score of subpopulation abundance vs DMSO median, subpopulation auxotrophic for HLUM; higher = larger share of this subpopulation than in DMSO controls; settings: 10 µM; 24 h; SM minimal medium; subpopulation (auxotrophy): HLUM
Outline: as §1

[16] = tested on: Saccharomyces cerevisiae BY4741 SeMeCo community; test: z-score of subpopulation abundance vs DMSO median, subpopulation auxotrophic for HL; higher = larger share of this subpopulation than in DMSO controls; settings: 10 µM; 24 h; SM minimal medium; subpopulation (auxotrophy): HL
Outline: as §1

[17] = tested on: Saccharomyces cerevisiae BY4741 SeMeCo community; test: mean cell size (pixel area) (pixels); higher = larger cells; settings: 10 µM; 24 h; SM minimal medium
Outline: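 A Saccharomyces cerevisiae BY4741 community carrying four plasmids, each with a fluorescent marker and each complementing one auxotrophy, was exposed for 24 h to drug at a final 10 µM in SM medium in acoustically predosed 384-well plates. The overnight preculture (OD600 = 1.0) was diluted to OD600 = 0.3 before 70 µl was added per well. Cells were then fixed with paraformaldehyde, imaged by automated confocal microscopy and analysed in Harmony to derive mean cell pixel area per well, averaged over 3 replicates. Same SeMeCo high-content imaging drug screen: Selleck FDA-approved drugs at 10 µM, 24 h in SM medium, 384-well plates, 3 replicates.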

Row | SMILES | z-score of prototroph abundance [1] | z-score of subpopulation abundance [2] | z-score of subpopulation abundance [3] | z-score of subpopulation abundance [4] | z-score of subpopulation abundance [5] | z-score of subpopulation abundance [6] | z-score of subpopulation abundance [7] | z-score of subpopulation abundance [8] | z-score of subpopulation abundance [9] | z-score of subpopulation abundance [10] | z-score of subpopulation abundance [11] | z-score of subpopulation abundance [12] | z-score of subpopulation abundance [13] | z-score of subpopulation abundance [14] | z-score of subpopulation abundance [15] | z-score of subpopulation abundance [16] | mean cell size [17]
1 | Cc1ncc([N+](=O)[O-])n1CC(C)O (centres undefined) [Secnidazole] | -0.48 | -0.32 | -0.91 | 1.82 | -0.22 | 0.55 | -0.67 | -0.21 | 0.82 | 0.75 | 0.35 | -0.55 | 0.55 | -0.06 | -0.46 | – | –
2 | COc1c(N2CCNC(C)C2)c(F)cc2c(=O)c(C(=O)O)cn(C3CC3)c12 (centres undefined) [Gatifloxacin] | -0.15 | -0.13 | -0.51 | 0.81 | -0.44 | 0.36 | -0.79 | -0.89 | 0.38 | – | -0.36 | -0.34 | 0.51 | -0.33 | – | -0.93 | –
3 | Cc1cccc(C#Cc2ccccc2)n1 | 0.53 | -0.25 | 0.06 | 0.22 | 0.06 | 0.12 | -0.31 | -0.61 | -0.18 | -0.28 | -0.17 | -0.43 | -0.32 | -0.34 | -0.82 | -0.06 | –
4 | CC1(C)S[C@@H]2[C@H](NC(=O)Cc3ccccc3)C(=O)N2[C@H]1C(=O)O [Benzylpenicillin potassium] | -0.27 | -0.08 | 0.24 | 0.62 | -0.83 | 0.51 | 0.02 | -0.39 | -0.05 | -0.02 | 0.89 | 0.2 | 0.17 | 0.72 | 0.88 | -0.23 | –
5 | CN1CC(=O)N2[C@H](c3ccc4c(c3)OCO4)c3[nH]c4ccccc4c3C[C@@H]2C1=O [Tadalafil] | -0.42 | 0.2 | 1.85 | -1.35 | – | 0.3 | – | – | -0.74 | -0.26 | 0.4 | 1.64 | 0.54 | 1.95 | – | 1.24 | 12.3 ± 0.19
6 | CCCCOc1cc(C(=O)NCCN(CC)CC)c2ccccc2n1 [Dibucaine HCl] | 0.15 | -0.03 | -0.47 | 0.46 | -0.92 | -0.21 | 0.03 | -0.88 | -0.13 | – | -0.62 | -0.03 | 0.03 | -0.54 | – | -1.25 | –
7 | NC(=O)c1ncn([C@@H]2O[C@H](CO)[C@@H](O)[C@H]2O)n1 [Ribavirin] | -0.16 | -0.5 | -0.43 | – | -0.52 | 0.48 | – | – | 0.42 | 0.53 | -0.19 | -0.6 | 0.49 | – | -0.37 | -0.89 | 12.45 ± 0.12
8 | CC[N+](CC)(CC)CC [Tetraethylammonium bromide] | -0.64 | 0.89 | -0.06 | 1.19 | -0.73 | 1.18 | – | – | -0.09 | – | 0.38 | -0.06 | -0.37 | – | 1.04 | – | 12.27 ± 0.094
9 | CC(=O)OC1CC2(C)C(CC(O)C3C4(C)CCC(O)C(C)C4CCC32C)C1=C(CCC=C(C)C)C(=O)O (centres undefined) [Fusidine] | -1.01 | 0.14 | 2.4 | -1.39 | 2.59 | 1.02 | 2.09 | 1.19 | 0.13 | – | 1.57 | 1.22 | 0.82 | 1.09 | 0.71 | – | –
10 | CC1=C(CC(=O)O)c2cc(F)ccc2/C1=C\c1ccc([S+](C)[O-])cc1 (centres undefined) [Sulindac] | 0.27 | 0.53 | 1.59 | -1.92 | 0.69 | -0.59 | 1.7 | 0.57 | -0.74 | -1.2 | -0.15 | -0.2 | -0.07 | 0.36 | -0.02 | 0.1 | –
11 | CCCCc1oc2ccc(NS(C)(=O)=O)cc2c1C(=O)c1ccc(OCCCN(CCCC)CCCC)cc1 [Dronedarone HCl] | -0.15 | -0.05 | 0.34 | -0.45 | 1.17 | 0.61 | 0.28 | 1.04 | 0.78 | -0.63 | 2.17 | 1.9 | -0.2 | 0.59 | 0 | 1.2 | –
12 | COc1ccc([C@@H]2Sc3ccccc3N(CCN(C)C)C(=O)[C@@H]2OC(C)=O)cc1 [Diltiazem HCl] | 0.76 | -0.12 | 0.4 | -0.19 | -0.4 | -0.4 | 0.01 | -0.74 | – | -0.21 | 0.03 | -0.37 | -0.36 | -0.24 | -0.3 | -0.78 | –
13 | COC(=O)C1=C(C)NC(C)=C(C(=O)OCC(C)C)C1c1ccccc1[N+](=O)[O-] (centres undefined) [Nisoldipine] | -0.75 | 0.83 | 0.49 | -0.48 | 0.84 | -0.62 | 1.4 | 0.97 | – | 0.03 | 0.34 | 0.45 | 1.07 | 0.88 | 1.09 | 0.67 | –
14 | CC[C@H](C)C(=O)O[C@H]1CCC=C2C=C[C@H](C)[C@H](CC[C@@H]3C[C@@H](O)CC(=O)O3)[C@H]21 [Mevastatin] | 0.08 | -0.77 | -0.41 | 0.22 | -0.21 | 0.06 | -0.31 | -0.1 | 0.2 | – | 0.15 | -0.6 | -0.29 | -0.11 | -0.71 | 0.72 | –
15 | CCCCCCCCOc1ccccc1C(=O)Nc1ccc(C(=O)OCC[N+](C)(CC)CC)cc1 [Otilonium Bromide] | -2.44 | -2.04 | -3.08 | 0.58 | 4.58 | 0.74 | -2.38 | 5.47 | – | -0.66 | 3.81 | 9.05 | 2.02 | 2.14 | 12.2 | 1.68 | –
